Assay results reported in PubChem BioAssay AID1159580 (chemical genetic matrix, 2015).
The whole screen tested about 5,500 compounds, of which about 2,000 (36%) were called active. Another 18% or so got no clear call; they are omitted. Rule as the data show it: active = normalized growth mostly below about 0.91 (no sharp cut-off); inconclusive = no clear call, values can overlap the other calls; inactive = mostly above about 0.92. This is one part of the list.

Experiment: chemical genetic growth profiling, strain panel (AID 1159580);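 also: tested at 20 µM; growth read once vehicle control cultures reached saturation at 30 °C; 1 = growth at the plate median or of vehicle wells; lower values mean less growth of the strain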
Details: S. cerevisiae deletion strains, growth OD

Measured: normalized growth

OC[C@@H](O)C(O[C@@H]1O[C@H](CO)[C@H](O)[C@H](O)[C@H]1O)[C@H](O)[C@@H](O)CO (some centres undefined)
inactive: locus YAL021C, strain ccr4, stronger effect = lower value 0.969 | locus YAL026C, strain drs2, stronger effect = lower value 0.99 | locus YAL030W, strain snc1, stronger effect = lower value 0.986 | locus YBL061C, strain skt5, stronger effect = lower value 0.993 | locus YBR009C, strain hhf1, stronger effect = lower value 0.991 | locus YBR023C, strain chs3, stronger effect = lower value 0.984 | locus YBR171W, strain sec66, stronger effect = lower value 0.98 | locus YBR279W, strain paf1, stronger effect = lower value 0.981 | locus YCL011C, strain gbp2, stronger effect = lower value 0.995 | locus YCL016C, strain dcc1, stronger effect = lower value 0.983 | locus YCL061C, strain MRC1, stronger effect = lower value 0.994 | locus YCL069W, strain vba3, stronger effect = lower value 0.99 | locus YCR088W, strain abp1, stronger effect = lower value 0.98 | locus YDL005C, strain med2, stronger effect = lower value 0.979 | locus YDL040C, strain nat1, stronger effect = lower value 0.988 | locus YDR001C, strain nth1, stronger effect = lower value 0.99 | locus YDR069C, strain doa4, stronger effect = lower value 0.981 | locus YDR137W, strain rgp1, stronger effect = lower value 1 | locus YDR159W, strain sac3, stronger effect = lower value 0.982 | locus YDR195W, strain ref2 0.963 | locus YDR297W, strain sur2, stronger effect = lower value 0.987 | locus YDR334W, strain swr1, stronger effect = lower value 0.98 | locus YDR335W, strain msn5, stronger effect = lower value 0.987 | locus YDR392W, strain spt3, stronger effect = lower value 0.992 | locus YEL003W, strain gim4, stronger effect = lower value 1.01 | locus YEL037C, strain rad23, stronger effect = lower value 0.991 | locus YEL061C, strain CIN8 (second series), stronger effect = lower value 0.995 | locus YER015W, strain faa2, stronger effect = lower value 0.991 | locus YER016W, strain bim1, stronger effect = lower value 0.988 | locus YER111C, strain swi4, stronger effect = lower value 0.996 | locus YER155C, strain BEM2 (second series), stronger effect = lower value 0.976 | locus YFR010W, strain ubp6, stronger effect = lower value 0.975 | locus YGL167C, strain pmr1, stronger effect = lower value 0.986 | locus YGL173C, strain kem1, stronger effect = lower value 0.981 | locus YGL227W, strain vid30, stronger effect = lower value 0.99 | locus YGL240W, strain doc1, stronger effect = lower value 0.999 | locus YGL253W, strain hxk2, stronger effect = lower value 0.989 | locus YHR013C, strain ard1, stronger effect = lower value 0.989 | locus YHR027C, strain rpn1, stronger effect = lower value 1 | locus YHR030C, strain SLT2, stronger effect = lower value 0.976 | locus YHR079C, strain IRE1, stronger effect = lower value 0.974 | locus YHR142W, strain chs7, stronger effect = lower value 0.983 | locus YJL092W, strain hpr5, stronger effect = lower value 0.989 | locus YJL095W, strain BCK1 (second series), stronger effect = lower value 0.98 | locus YJL095W, strain BCK1, stronger effect = lower value 1.03 | locus YJL115W, strain asf1, stronger effect = lower value 0.978 | locus YJL129C, strain trk1, stronger effect = lower value 0.985 | locus YJL154C, strain vps35, stronger effect = lower value 0.991 | locus YJL164C, strain tpk1, stronger effect = lower value 0.996 | locus YJL166W, strain qcr8, stronger effect = lower value 0.987 | locus YJL187C, strain SWE1, stronger effect = lower value 0.991 | locus YJR066W, strain TOR1, stronger effect = lower value 0.926 | locus YKL160W, strain elf1, stronger effect = lower value 0.991 | locus YKR026C, strain gcn3, stronger effect = lower value 0.985 | locus YKR091W, strain srl3, stronger effect = lower value 0.983 | locus YLL001W, strain dnm1, stronger effect = lower value 1 | locus YLL026W, stronger effect = lower value 0.989 | locus YLL041C, strain sdh2, stronger effect = lower value 0.992 | locus YLR027C, strain aat2, stronger effect = lower value 0.991 | locus YLR113W, strain HOG1, stronger effect = lower value 1.04 | locus YLR221C, strain rsa3, stronger effect = lower value 0.994 | locus YLR258W, strain gsy2, stronger effect = lower value 0.989 | locus YLR262C, strain YPT6 (second series), stronger effect = lower value 1 | locus YLR320W, strain mms22, stronger effect = lower value 0.98 | locus YLR342W, strain FKS1, stronger effect = lower value 0.987 | locus YLR357W, strain rsc2, stronger effect = lower value 0.959 | locus YLR370C, strain arc18, stronger effect = lower value 0.994 | locus YLR384C, strain iki3, stronger effect = lower value 0.983 | locus YML120C, strain ndi1, stronger effect = lower value 0.995 | locus YMR058W, strain fet3, stronger effect = lower value 0.99 | locus YMR125W, strain sto1, stronger effect = lower value 0.981 | locus YMR129W, stronger effect = lower value 0.995 | locus YMR205C, strain PFK2, stronger effect = lower value 0.994 | locus YMR231W, strain pep5, stronger effect = lower value 0.967 | locus YNL071W, strain lat1, stronger effect = lower value 0.985 | locus YNL183C, strain NPR1, stronger effect = lower value 0.934 | locus YNL209W, strain ssb2, stronger effect = lower value 1.01 | locus YNL248C, strain rpa49, stronger effect = lower value 0.991 | locus YNL322C, strain KRE1 (second series), stronger effect = lower value 0.986 | locus YNR049C, strain mso1, stronger effect = lower value 0.981 | locus YOR001W, strain rrp6, stronger effect = lower value 0.989 | locus YOR070C, strain gyp1, stronger effect = lower value 0.996 | locus YOR080W, strain dia2, stronger effect = lower value 0.981 | locus YOR083W, strain WHI5, stronger effect = lower value 0.986 | locus YOR106W, strain vam3, stronger effect = lower value 0.988 | locus YOR231W, strain MKK1, stronger effect = lower value 0.976 | locus YOR265W, strain rbl2, stronger effect = lower value 1 | locus YOR270C, strain vph1, stronger effect = lower value 1.01 | locus YOR290C, strain snf2, stronger effect = lower value 0.998 | locus YPL051W, strain arl3, stronger effect = lower value 1.01 | locus YPL078C, strain atp4, stronger effect = lower value 0.997 | locus YPL106C, strain sse1, stronger effect = lower value 0.969 | locus YPL240C, strain hsp82, stronger effect = lower value 0.988 | locus YPL256C, strain CLN2, stronger effect = lower value 0.986
